Shown is part of a subset that was picked to be rich in hits.
Pf Dd2 growth: inhibitors of Plasmodium falciparum Dd2 growth. AID 1347417. Potency, µM (doses to about 28.9 µM), inactives show at the top dose activity, negative = inhibition, actives largely listed as inhibitors. P. falciparum Dd2 growth, SYBR Green, 72 h. 4.3% of 120,000 active; active means well fitted inhibition curve with a large enough effect;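 further: plate controls were DMSO vehicle for no effect and reference drug for full effect; nearly all actives have a fitted effect of over 65% in size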
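Infected erythrocytes (Dd2, 0.3% parasitemia, 2.5% hematocrit final) are added to compound in RPMI-1640/Albumax II medium, grown 72 h at 37C in low oxygen, then lysed with saponin/Triton-X containing SYBR Green and read by fluorescence.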
* hit, by the source's call; i = inactive; [ ] = remark or other dose. Potency means the concentration at half of the fitted maximal effect.

SMILES | Pf Dd2 growth
COc1ncccc1-c1cc(-c2ccc(=O)[nH]c2)c2cncn2c1 | i
O=C1CC2(CCN(C(=O)c3ccc4c(c3)OCO4)CC2)Oc2ccccc2N1 | -1.1%
Cc1cccc(C)c1-c1nnc2ccc(C(=O)NC3CC3)cn12 | 23.4%
CC(C)c1ccc(C2c3c(-c4ccccc4O)n[nH]c3C(=O)N2Cc2ccncc2)cc1 (centres undefined) | 12.6µM*
Cc1cc(C)cc(-n2c(SCC(=O)NCc3ccc(F)cc3)nc3c([nH]c4ccccc43)c2=O)c1 | 11.2µM*
CC(C)(C)C1CCC2(CC1)NC(=O)N(CC(=O)NCc1ccccc1F)C2=O (centres undefined) | -3.4%
COc1ccc(C(=O)NCCn2cc(SCC(=O)Nc3ccc(F)cc3)c3ccccc32)cc1 | i
COc1cc(OC)cc(C(=O)N2CCCC(n3cc(-c4nc(C)no4)nn3)C2)c1 (centres undefined) | 5.8%
COC[C@H]1C[C@@H](NC(=O)c2cc(C)n(C)n2)[C@H](O)[C@@H]1O | 4.6%[44.1 µM]
CCNC(=O)N1CCC(=O)N(CC)C2(CCOCC2)C1 | -0.4%
CC(=O)N1CCN(C[C@@H]2C=C(C)[C@H](Cc3nnc(-c4ccccc4F)o3)C[C@H]2C(C)C)CC1 | 12.6µM*
COc1ccccc1Cn1cc(C(=O)c2ccc(Cl)cc2)c(=O)c2ccccc21 | i
CC(C)c1ccc(-c2noc(SCC(=O)N(C)c3ccc(F)cc3)n2)cc1 | 0.794µM*
c1cncc(-c2nc3ccncc3[nH]2)c1 | -17.2%[44.1 µM]
Cc1ccc(O)c(NC(=O)c2cc(-c3ccccc3O)no2)c1 | 2.24µM*
N#CC1CCN(C(=O)c2nc(-c3cccnc3)c3cnccn23)CC1 | -16.0%[44.1 µM]
COc1cc2c(C(=O)N3CCN(c4ccc(F)cc4)CC3)cn(CC(C)C)c(=O)c2cc1OC | 10µM*
C[S+](=O)([O-])N1Cc2ccccc2CC2(CCN(Cc3ccccn3)CC2)C1 | -19.3%
COc1ccc(-c2nccn2C2CCC(N)CC2)c(Cl)c1OC (centres undefined) | 4.3%
Cc1ccc(-c2nc(C)c(CCNC(=O)c3ccccc3Br)s2)cc1 | -10.8%
COCC(=O)NC[C@H]1OC[C@@H](NCC(C)(C)C)[C@@H]1O | -9.1%[44.1 µM]
O=C(NC1CC1)c1nc(-c2ccc(F)cc2)c2cnccn12 | 11.2µM*
CCOc1ccc(-n2c(SCC(=O)NC3CCCCC3)nc3c([nH]c4ccccc43)c2=O)cc1 | -15.5%
COc1cc(CNc2ccc3[nH]c(=O)[nH]c3c2)cc(Cl)c1OCc1ccc(F)cc1 | -26.4%
CCOc1ccc2c(c1)c(=O)c(S(=O)(=O)c1ccc(C)cc1)cn2Cc1ccccc1Cl | 12.6µM*
SMILES | Pf Dd2 growth
Cc1cc(NC(=O)CSc2nc3c([nH]c4ccccc43)c(=O)n2-c2ccc(Cl)cc2)no1 | -2.7%
COc1cccc(OCCN(C)C(=O)C2CCCN(C(=O)N(C)C)C2)c1 (centres undefined) | -9.2%
COc1ccc(NC(=O)c2sc3nc4c(cc3c2N)CN(Cc2ccccc2)CC4)cc1OC | i
COc1cccc(N2C(=O)NC(=NC3CCCC3)C23CCCN(C(=O)c2ccccc2F)C3)c1 (centres undefined) | 13.0%
COc1ccc(-c2cc(C(=O)NC3CCNCC3)c3c(C)nn(-c4ccccc4)c3n2)cc1 | 11.2µM*
Cc1ccc2nc(-c3ccccc3O)c(Nc3ccccc3C)n2c1 | 1.41µM*
COCC(=O)N1CC(F)(F)C[C@H]1c1nc(-c2cccnc2)no1 | 9.6%
COCCNC(=O)[C@@H]1C[C@@H](O)CN1C1CCN(C(=O)c2ccc3ccccc3n2)CC1 | 6.8%
O=C1CCN(S(=O)(=O)c2cccc(F)c2)CCCC(CO)CCN1 (centres undefined) | 10.0%
CN(CC1CCOCC1)C(=O)C1CCCC1 | 20.4%
CC(C)(C)c1cc(C[C@H]2CNCC[C@H]2CC(=O)N2CCC(Cc3ccccc3)CC2)no1 | 7.94µM*
Cc1cccc2c1nc1n2[C@@H](CNC2CCCCC2)COC1 | i
CC1(C(=O)N2CCC(c3ccccc3)CC2)CCc2cnc(Nc3ccncc3)nc21 (centres undefined) | 10µM*
CN1c2cc(C(=O)Nc3ccc4c(c3)CCC4)ccc2C(=O)N2CCCCCC21 (centres undefined) | i
CCNCc1ccc(-c2ccc(Cl)cc2)o1 | 12.6µM*
CC(C)CCN(C1CCOCC1)C1CCN(C(=O)c2ccncc2)CC1 | -14.8%
COc1cccc(Cn2c(=O)n(CC3CCC(C(=O)NC(C)C)CC3)c(=O)c3sccc32)c1 (centres undefined) | -7.6%
O=C(NCC1CC1)C1CN(c2ccccc2)C(=O)N1 (centres undefined) | 2.0%[44.1 µM]
CCOC(=O)c1cc(-c2ccc(C)cc2)n(CCCC(=O)Nc2cc(C)ccc2C)c1 | 11.2µM*
COC(=O)CNC(=O)c1nc(-c2ccc(Cl)cc2Cl)c2cnccn12 | -22.0%
CN(Cc1nc2c(n1Cc1ccccc1)C(=O)N(CC1CCOCC1)CCN2)c1ccccc1 | -9.5%
COCCOc1ccc2c(n1)CCN(C(=O)C1(c3ccc(OC)cc3)CC1)C2 | 7.08µM*
COc1ccc(NC(=O)c2oc3ccc(S(=O)(=O)N4CCCCC4)cc3c2C)cc1Cl | 11.2µM*
O=C(Cn1nc2c(cc1=O)CCCCC2)Nc1nnc(C2CCCCC2)s1 | 1.1%
c1ccc(C2CCCN(CCn3ccnc3-c3cc4n(n3)CCNC4)C2)cc1 (centres undefined) | i
SMILES | Pf Dd2 growth
Cc1ccc(-c2nnc(C3CN(C(=O)c4ccoc4)CC34CCOCC4)o2)cc1 (centres undefined) | 9.0%
CCCn1cc2c3c(cccc31)CN(C(=O)c1ccc(OC)cc1)CC2 | i
COc1cccc(CN2C(=O)CCCCC2C(=O)NCc2cn[nH]c2C)c1 (centres undefined) | i
O=C1CCN(Cc2ccccc2OCC(O)CN2CCCCC2)CCN1 (centres undefined) | -8.1%
Cc1ccc(-c2noc([C@@H]3CCCN3C(=O)Cc3cccc(C)c3)n2)cc1 | -14.0%
COCCOc1ccc(-c2noc([C@@H]3CCCN3Cc3c[nH]c4ccccc34)n2)cn1 | i
COC(=O)c1c(NC(=O)CCCOc2ccccc2C)sc2c1CCC(C)C2 (centres undefined) | 22.6%
Cc1ccc(NC(=O)Nc2csc3c2CCCC3)c(C)c1 | i[5.79 µM]
COc1ccc(Cl)cc1C(=O)NC1CCN(c2cc(-c3ccc(F)cc3)[nH]n2)C1 (centres undefined) | -12.3%
Cc1ccc(C(=O)N2CCCOCCNC(=O)CC2)s1 | 12.5%
COc1cccc(-c2nn(C)c3sc(C(=O)NCc4ccc(C)cc4)cc23)c1 | 9.7%
COCc1nnc2n1CCC(NC(=O)Cc1c(C)noc1C)CC2 (centres undefined) | 24.2%
Cc1ccc(NCc2cccn2-c2nnc(N3CCC(C(=O)NCc4ccc(OC(C)C)cc4)CC3)s2)cc1 | -28.2%
COc1ccc(-n2nc3n(c2=O)CCN(Cc2ccc(F)cc2)C3)cc1 | 10.9%
